The values that follow come from PubChem BioAssay (NCI).

Test systems include DU-145 prostate; K-562 leukemia; MALME-3M melanoma; MDA-MB-231 breast; RXF 393 renal; SF-268 CNS; SF-295 CNS; SF-539 CNS; UACC-257 melanoma; M14 melanoma; HCT-15 colon; HT29 colon; SNB-75 CNS; SNB-19 CNS; U251 CNS; PC-3 prostate; SK-MEL-5 melanoma; UACC-62 melanoma; LOX IMVI melanoma; SK-MEL-28 melanoma.
Common to all, as to test: NCI-60 one-dose screen, 48 h (100 = growth as untreated, 0 = no growth, -100 = all killed)
Details in all cases: 10 µM unless noted

Molecules are shown by their SMILES. Compounds without any hit were thinned out: in the full panel of roughly 83,000, 20% have a hit.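 Values shown are percent growth following 48 h exposure of cells in 96-well plates to a single concentration of compound; below 10 was considered active.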 Unmarked numbers belong to inactive results. Active and inactive are the calls of the source.

On to `Cc1ccc(CNc2ccc3nc(CCC4CCCCC4)[nH]c3c2)cc1`, for which the growth in the test on DU-145 prostate is 71.8%; with K-562 leukemia, 5.06% (active); in the test on MALME-3M melanoma, 22.4%; with MDA-MB-231 breast, 53.1%; with RXF 393 renal, 36.2%; in the test with SF-268 CNS, 71.2%. For the same molecule, the growth in the test on SF-295 CNS is 61.1%; with SF-539 CNS, 64.6%; in the test with UACC-257 melanoma it was 66.8%; in the test with M14 melanoma, 37.4%; with HCT-15 colon it was 12.7%; in the test on HT29 colon, 9.91% (active). Besides, the growth is 79.7% in the test on SNB-75 CNS; 58.4% with SNB-19 CNS; 29.8% with U251 CNS; 38.5% with PC-3 prostate; -19.5% (active) with SK-MEL-5 melanoma; 32.9% in the test with UACC-62 melanoma. For the same molecule, the growth is 50.1% with LOX IMVI melanoma and 38.5% in the test on SK-MEL-28 melanoma.

With `O=C1Nc2ccccc2/C1=C/c1cccn1CCCCn1c2ccccc2c(=O)c2ccccc21`, the growth in the test with DU-145 prostate was 94.2%; in the test with K-562 leukemia, 59.5%; in the test on MALME-3M melanoma, 91.9%; in the test with MDA-MB-231 breast, 64.7%; with RXF 393 renal it was 88.1%; in the test on SF-268 CNS it was 83.1%. In addition, the growth in the test with SF-295 CNS is 101%; with SF-539 CNS, 93%; in the test on UACC-257 melanoma, 105%; in the test with M14 melanoma, 85.1%; in the test with HCT-15 colon it was 31.7%; in the test with HT29 colon, 89.1%. Further, the growth was 78% with SNB-75 CNS; 98.4% with SNB-19 CNS; 95.1% in the test with U251 CNS; 55.1% in the test on PC-3 prostate; 38.6% in the test on SK-MEL-5 melanoma; 51.8% in the test on UACC-62 melanoma. The results for the growth in the test with LOX IMVI melanoma and in the test with SK-MEL-28 melanoma were 82.5% and 105%, respectively.

With `CCn1cc(C(=O)NNC(=S)Nc2ccc(C)cc2)c(=O)c2ccc(C)nc21`, the growth in the test with DU-145 prostate was 108%; in the test on K-562 leukemia it was 99%; in the test with MALME-3M melanoma, 103%; with MDA-MB-231 breast, 93.5%; in the test with RXF 393 renal it was 104%; with SF-268 CNS, 103%. In addition, the growth with SF-295 CNS is 102%; in the test with SF-539 CNS, 102%; in the test with UACC-257 melanoma, 94%; in the test on M14 melanoma, 113%; with HCT-15 colon it was 103%; in the test on HT29 colon it was 97.5%. Also, the growth in the test with SNB-75 CNS is 97.3%; in the test with SNB-19 CNS it was 102%; with U251 CNS, 93.9%; in the test with PC-3 prostate it was 90.2%; in the test with SK-MEL-5 melanoma it was 101%; with UACC-62 melanoma, 91.3%. Moreover, the growth was 95.1% in the test with LOX IMVI melanoma and 105% in the test on SK-MEL-28 melanoma.

Take `Clc1cc(Cl)c(Cl)c(-c2nnc(SCc3ccncc3Br)o2)c1`: the growth in the test with DU-145 prostate is 99.9%; with K-562 leukemia, 69.5%; in the test on MALME-3M melanoma, 100%; in the test on MDA-MB-231 breast, 93.3%; with RXF 393 renal, 128%; in the test with SF-268 CNS, 97.8%. The growth was 95.2% in the test on SF-295 CNS; 90.9% with SF-539 CNS; 103% with UACC-257 melanoma; 97.9% in the test on M14 melanoma; 112% in the test on HCT-15 colon; 102% in the test on HT29 colon. The growth was 84.4% in the test on SNB-75 CNS; 102% in the test with SNB-19 CNS; 90.3% in the test on U251 CNS; 92.4% in the test on PC-3 prostate; 81.8% with SK-MEL-5 melanoma; 89.7% in the test on UACC-62 melanoma. The growth with LOX IMVI melanoma was 95%; in the test with SK-MEL-28 melanoma, 94.4%.

On to `O=C(O)c1ccc(-n2cc(/C=N/Nc3ccccc3)c(-c3ccc(F)cc3F)n2)cc1`, for which the growth in the test with DU-145 prostate is 49.2%; in the test on K-562 leukemia, 18.6%; with MALME-3M melanoma it was 70.4%; with MDA-MB-231 breast, 41%; in the test on RXF 393 renal, 92.9%; in the test with SF-268 CNS it was 45.8%. The growth was 77.2% in the test with SF-295 CNS; 75.3% in the test on SF-539 CNS; 114% with UACC-257 melanoma; 41.8% in the test with M14 melanoma; 51.4% in the test with HCT-15 colon; 90.5% in the test on HT29 colon. Also, the growth was 78.2% in the test with SNB-75 CNS; 84.3% in the test with SNB-19 CNS; 85.9% in the test with U251 CNS; 51.9% in the test with PC-3 prostate; 58% in the test on SK-MEL-5 melanoma; -14.3% (active) with UACC-62 melanoma. The growth is 18.5% in the test on LOX IMVI melanoma and 74.1% with SK-MEL-28 melanoma.

Regarding `O=C1Nc2ccccc2/C1=C/c1nc2ccccc2c(=O)[nH]1`, the growth was 99.3% in the test with DU-145 prostate; 86.2% in the test with K-562 leukemia; 92.8% in the test with MALME-3M melanoma; 84.5% in the test on MDA-MB-231 breast; 96% in the test with RXF 393 renal; 94.6% in the test on SF-268 CNS. The growth is 101% in the test on SF-295 CNS; 93.6% in the test on SF-539 CNS; 104% in the test with UACC-257 melanoma; 82.2% with M14 melanoma; 72.6% in the test with HCT-15 colon; 105% in the test with HT29 colon. Also, the growth was 88.9% in the test on SNB-75 CNS; 95.5% with SNB-19 CNS; 96.3% with U251 CNS; 77.7% in the test with PC-3 prostate; 94.4% in the test on SK-MEL-5 melanoma; 96.1% in the test on UACC-62 melanoma. For the same molecule, the growth in the test on LOX IMVI melanoma was 82.1%; in the test on SK-MEL-28 melanoma, 109%.

`O=C(CN1CCOCC1)Nc1nc(-c2cc3ccccc3oc2=O)cs1`: the growth is 106% in the test on DU-145 prostate; 96.3% in the test on K-562 leukemia; 102% with MALME-3M melanoma; 93.6% with MDA-MB-231 breast; 109% with RXF 393 renal; 90.1% in the test with SF-268 CNS. Besides, the growth was 101% in the test on SF-295 CNS; 97.6% with SF-539 CNS; 106% in the test with UACC-257 melanoma; 101% in the test with M14 melanoma; 104% with HCT-15 colon; 103% with HT29 colon. For the same molecule, the growth is 82.2% in the test with SNB-75 CNS; 101% in the test on SNB-19 CNS; 98.7% in the test on U251 CNS; 97.5% in the test on PC-3 prostate; 99.2% in the test on SK-MEL-5 melanoma; 92.5% with UACC-62 melanoma. In addition, the growth with LOX IMVI melanoma was 95.6%; in the test on SK-MEL-28 melanoma, 104%.

For `CCN(CC)CCCCCNc1cc(OC(=O)c2ccc(Cl)cc2)cc2cccnc12`, the growth with DU-145 prostate was 114%; in the test with K-562 leukemia, 75.3%; in the test on MALME-3M melanoma it was 61%; with MDA-MB-231 breast, 85.8%; in the test with RXF 393 renal it was 98.9%; in the test on SF-268 CNS it was 114%. Moreover, the growth in the test with SF-295 CNS was 120%; in the test on SF-539 CNS, 104%; in the test with UACC-257 melanoma it was 95.9%; in the test with M14 melanoma, 102%; in the test on HCT-15 colon, 97.7%; with HT29 colon, 87.6%. In addition, the growth with SNB-75 CNS is 89.5%; in the test on SNB-19 CNS, 103%; in the test on U251 CNS it was 105%; with PC-3 prostate, 88.8%; in the test with SK-MEL-5 melanoma it was 105%; in the test on UACC-62 melanoma, 98%. Further, the growth in the test with LOX IMVI melanoma was 106%; with SK-MEL-28 melanoma it was 116%.
